Tests used:
Experiment in all cases: log2 ratio of Biotin-Ahx-Ub-VS probe labelling (fragment/DMSO); higher = less target engagement (more negative = stronger competition), active = hit call of the paper (q ≤ 0.05, log2 ratio ≤ -1)
Conditions in all cases: compound concentration: 200 uM; treatment time: 3 h
[1] = molecular target: T1, OTUD6B (UniProt Q8N6M0)
T1 sequence (whole entry): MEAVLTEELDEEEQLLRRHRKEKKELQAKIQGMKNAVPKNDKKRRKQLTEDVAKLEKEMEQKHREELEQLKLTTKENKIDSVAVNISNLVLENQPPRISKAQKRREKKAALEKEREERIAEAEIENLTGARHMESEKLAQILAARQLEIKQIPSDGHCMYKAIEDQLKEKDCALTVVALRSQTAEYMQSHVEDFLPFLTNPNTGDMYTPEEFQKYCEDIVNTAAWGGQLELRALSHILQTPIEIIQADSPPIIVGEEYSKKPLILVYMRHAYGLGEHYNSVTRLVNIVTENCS
In short: (§1)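 The table lists average log2 ratios of fragment over vehicle, from an unpaired t-test on global-median-normalised Spectronaut label-free quantities. Proteins with ≥2 unique peptides were used. Samples were HEK293T lysate (495 µg) treated in triplicate with fragment at 200 µM or vehicle for 3 h, then with Biotin-Ahx-Ub-VS (0.5 µM final) for 1 h, with labelled DUBs NeutrAvidin-enriched and run by diaPASEF LC-MS/MS.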

[2] = molecular target: T2, OTUD7B (UniProt Q6GQQ9)
T2 sequence (whole entry): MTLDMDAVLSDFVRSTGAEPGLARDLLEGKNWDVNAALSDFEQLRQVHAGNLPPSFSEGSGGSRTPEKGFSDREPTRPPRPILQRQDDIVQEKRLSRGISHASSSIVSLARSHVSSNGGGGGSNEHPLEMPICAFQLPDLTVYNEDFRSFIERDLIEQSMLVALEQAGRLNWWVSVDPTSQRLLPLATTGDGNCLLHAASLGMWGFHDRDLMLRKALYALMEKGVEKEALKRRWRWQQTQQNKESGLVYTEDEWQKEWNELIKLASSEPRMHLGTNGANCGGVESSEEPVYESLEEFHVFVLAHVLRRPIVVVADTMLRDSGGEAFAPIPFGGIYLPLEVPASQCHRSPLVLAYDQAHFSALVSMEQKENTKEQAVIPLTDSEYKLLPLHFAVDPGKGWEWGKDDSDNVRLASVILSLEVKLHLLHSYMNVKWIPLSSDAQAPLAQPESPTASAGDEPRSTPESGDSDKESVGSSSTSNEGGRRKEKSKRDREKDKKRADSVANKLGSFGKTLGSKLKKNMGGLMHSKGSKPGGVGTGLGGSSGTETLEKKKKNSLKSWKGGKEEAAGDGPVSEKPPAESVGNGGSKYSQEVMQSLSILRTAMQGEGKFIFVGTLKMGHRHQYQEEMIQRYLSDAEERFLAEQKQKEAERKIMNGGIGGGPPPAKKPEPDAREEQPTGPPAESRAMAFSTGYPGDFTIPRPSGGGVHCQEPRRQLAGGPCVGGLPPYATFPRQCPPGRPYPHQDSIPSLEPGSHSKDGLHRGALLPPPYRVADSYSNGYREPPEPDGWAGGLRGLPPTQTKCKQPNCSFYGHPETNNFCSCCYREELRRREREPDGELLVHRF
In short: as §1

[3] = molecular target: PRPF8 (UniProt Q6P2Q9)
In short: as §1

[4] = molecular target: T3, PSMD7 (UniProt P51665)
T3 sequence (whole entry): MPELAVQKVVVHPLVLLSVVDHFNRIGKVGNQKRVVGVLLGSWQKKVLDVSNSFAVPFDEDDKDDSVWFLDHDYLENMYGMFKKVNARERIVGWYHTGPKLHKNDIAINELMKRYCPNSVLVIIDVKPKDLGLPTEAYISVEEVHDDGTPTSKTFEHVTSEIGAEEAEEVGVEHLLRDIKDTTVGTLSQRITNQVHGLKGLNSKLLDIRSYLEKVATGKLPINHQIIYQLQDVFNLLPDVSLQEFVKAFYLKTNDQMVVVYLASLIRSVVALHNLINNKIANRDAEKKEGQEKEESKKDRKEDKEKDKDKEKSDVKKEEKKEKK
In short: as §1

[5] = molecular target: UCHL1 (UniProt P09936)
Sequence of UCHL1 (P09936 whole entry, looked up): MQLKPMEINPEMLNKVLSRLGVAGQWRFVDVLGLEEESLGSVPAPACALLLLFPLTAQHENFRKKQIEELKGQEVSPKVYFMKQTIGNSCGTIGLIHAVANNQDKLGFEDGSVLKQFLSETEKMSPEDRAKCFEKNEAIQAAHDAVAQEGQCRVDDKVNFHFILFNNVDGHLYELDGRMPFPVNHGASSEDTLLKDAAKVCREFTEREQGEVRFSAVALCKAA
In short: as §1

[6] = molecular target: T4, UCHL3 (UniProt P15374)
T4 sequence (whole entry): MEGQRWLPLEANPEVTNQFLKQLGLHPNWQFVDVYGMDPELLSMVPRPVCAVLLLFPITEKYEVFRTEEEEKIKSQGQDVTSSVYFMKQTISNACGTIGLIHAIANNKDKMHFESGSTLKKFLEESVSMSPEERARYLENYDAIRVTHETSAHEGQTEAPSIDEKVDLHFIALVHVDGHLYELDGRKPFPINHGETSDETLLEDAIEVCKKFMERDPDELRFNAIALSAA
In short: as §1

[7] = molecular target: T5, UCHL5 (UniProt Q9Y5K5)
T5 sequence (whole entry): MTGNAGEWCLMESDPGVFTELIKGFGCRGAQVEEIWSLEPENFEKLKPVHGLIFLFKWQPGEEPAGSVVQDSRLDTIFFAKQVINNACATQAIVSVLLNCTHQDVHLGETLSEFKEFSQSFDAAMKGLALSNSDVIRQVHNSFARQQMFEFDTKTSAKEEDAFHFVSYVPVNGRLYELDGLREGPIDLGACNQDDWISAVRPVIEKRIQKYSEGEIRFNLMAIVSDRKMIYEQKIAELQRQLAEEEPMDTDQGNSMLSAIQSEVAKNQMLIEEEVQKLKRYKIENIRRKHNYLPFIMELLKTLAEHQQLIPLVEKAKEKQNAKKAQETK
In short: as §1

[8] = molecular target: USP10 (UniProt Q14694)
Sequence of USP10 (Q14694 whole entry): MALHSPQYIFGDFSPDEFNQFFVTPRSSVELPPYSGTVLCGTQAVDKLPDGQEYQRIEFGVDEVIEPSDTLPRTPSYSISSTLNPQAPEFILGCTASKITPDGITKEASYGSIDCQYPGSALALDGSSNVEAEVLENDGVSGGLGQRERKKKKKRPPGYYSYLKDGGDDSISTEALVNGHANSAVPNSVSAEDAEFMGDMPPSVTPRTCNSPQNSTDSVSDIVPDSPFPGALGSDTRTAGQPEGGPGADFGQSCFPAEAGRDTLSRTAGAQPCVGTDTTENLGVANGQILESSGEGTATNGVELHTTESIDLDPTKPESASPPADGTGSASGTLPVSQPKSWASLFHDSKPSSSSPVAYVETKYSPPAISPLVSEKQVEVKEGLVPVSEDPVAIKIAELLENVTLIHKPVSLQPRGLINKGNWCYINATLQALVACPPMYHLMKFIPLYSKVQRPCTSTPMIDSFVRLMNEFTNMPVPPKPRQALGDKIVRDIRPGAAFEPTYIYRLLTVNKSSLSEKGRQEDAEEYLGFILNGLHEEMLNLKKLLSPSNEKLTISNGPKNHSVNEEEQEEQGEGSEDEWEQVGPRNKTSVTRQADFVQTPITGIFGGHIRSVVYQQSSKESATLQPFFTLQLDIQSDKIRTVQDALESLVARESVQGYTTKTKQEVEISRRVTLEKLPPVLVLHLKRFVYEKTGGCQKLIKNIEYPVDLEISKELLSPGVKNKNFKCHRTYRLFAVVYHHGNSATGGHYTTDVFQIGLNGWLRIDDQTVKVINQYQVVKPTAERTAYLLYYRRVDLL
In short: as §1

[9] = molecular target: T6, USP15 (UniProt Q9Y4E8)
T6 sequence (whole entry): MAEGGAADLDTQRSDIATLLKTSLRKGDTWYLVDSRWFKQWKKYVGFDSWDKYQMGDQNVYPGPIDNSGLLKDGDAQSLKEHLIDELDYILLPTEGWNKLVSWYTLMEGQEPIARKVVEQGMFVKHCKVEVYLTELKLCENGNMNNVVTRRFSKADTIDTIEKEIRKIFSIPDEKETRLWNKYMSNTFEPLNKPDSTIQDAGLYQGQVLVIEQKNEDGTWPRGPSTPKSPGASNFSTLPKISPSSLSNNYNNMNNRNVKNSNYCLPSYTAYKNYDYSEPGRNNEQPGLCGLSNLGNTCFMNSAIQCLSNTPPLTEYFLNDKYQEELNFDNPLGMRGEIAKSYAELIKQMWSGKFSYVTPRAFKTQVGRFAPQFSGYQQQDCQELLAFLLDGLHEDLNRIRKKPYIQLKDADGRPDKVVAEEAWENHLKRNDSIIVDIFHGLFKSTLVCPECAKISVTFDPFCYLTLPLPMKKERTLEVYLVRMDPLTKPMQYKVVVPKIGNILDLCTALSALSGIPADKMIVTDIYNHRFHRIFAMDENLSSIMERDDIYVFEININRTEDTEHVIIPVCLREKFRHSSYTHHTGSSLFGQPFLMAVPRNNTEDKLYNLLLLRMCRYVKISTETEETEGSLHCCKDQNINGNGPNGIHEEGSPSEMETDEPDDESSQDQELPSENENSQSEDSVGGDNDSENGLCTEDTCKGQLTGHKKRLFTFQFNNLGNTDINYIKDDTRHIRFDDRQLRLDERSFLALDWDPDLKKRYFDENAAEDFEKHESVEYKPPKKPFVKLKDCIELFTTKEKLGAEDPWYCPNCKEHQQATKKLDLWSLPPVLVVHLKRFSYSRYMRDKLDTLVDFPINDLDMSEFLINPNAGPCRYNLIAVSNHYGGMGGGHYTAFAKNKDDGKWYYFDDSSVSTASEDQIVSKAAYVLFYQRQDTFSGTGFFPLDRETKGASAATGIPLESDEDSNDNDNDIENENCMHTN
In short: as §1

[10] = molecular target: USP16 (UniProt Q9Y5T5)
Sequence of USP16 (Q9Y5T5 whole entry, looked up): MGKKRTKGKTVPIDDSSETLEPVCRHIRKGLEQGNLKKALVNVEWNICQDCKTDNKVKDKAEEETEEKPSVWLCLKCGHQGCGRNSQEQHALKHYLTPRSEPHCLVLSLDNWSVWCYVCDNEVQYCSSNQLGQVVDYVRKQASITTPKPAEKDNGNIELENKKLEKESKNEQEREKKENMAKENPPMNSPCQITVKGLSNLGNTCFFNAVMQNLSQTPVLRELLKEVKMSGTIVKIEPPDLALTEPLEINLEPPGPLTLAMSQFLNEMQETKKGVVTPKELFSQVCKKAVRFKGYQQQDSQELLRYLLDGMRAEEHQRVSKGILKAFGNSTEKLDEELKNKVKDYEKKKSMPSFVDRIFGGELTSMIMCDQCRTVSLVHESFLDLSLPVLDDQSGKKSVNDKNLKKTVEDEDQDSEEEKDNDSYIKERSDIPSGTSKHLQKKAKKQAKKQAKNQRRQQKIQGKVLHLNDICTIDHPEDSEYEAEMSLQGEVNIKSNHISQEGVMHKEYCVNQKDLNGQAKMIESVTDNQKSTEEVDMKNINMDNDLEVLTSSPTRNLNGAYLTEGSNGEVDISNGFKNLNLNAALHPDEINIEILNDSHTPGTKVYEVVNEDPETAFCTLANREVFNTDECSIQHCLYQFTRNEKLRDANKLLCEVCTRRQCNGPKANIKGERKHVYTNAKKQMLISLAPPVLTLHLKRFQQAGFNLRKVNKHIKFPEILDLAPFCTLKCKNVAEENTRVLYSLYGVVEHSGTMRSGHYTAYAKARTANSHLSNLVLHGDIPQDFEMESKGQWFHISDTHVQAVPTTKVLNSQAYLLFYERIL
In short: as §1

Measured: log2 ratio of Biotin-Ahx-Ub-VS probe labelling

CC(=O)Nc1ccc(NC(=O)CCl)cc1
active: [2] -1.13
inactive: [1] -0.276 | [3] 0.0134 | [4] -0.163 | [5] -0.918 | [6] 0.206 | [7] -0.201 | [8] -0.113 | [9] -0.154 | [10] -0.288

Source: the supplement of paper PMC11732987, “Enantioselective OTUD7B fragment discovery through chemoproteomics screening and high-throughput optimisation” (Communications Chemistry, 2025)
